Consider 1 compound from PubChem BioAssay AID624312 (National Center for Advancing Translational Sciences (NCATS), 2012).

The structures appear in SMILES notation. Inconclusive results are not listed. Active and inactive are the calls of the source. Calls come from the whole dose curve; as a rule, active = well fitted inhibition curve with a large enough effect; inconclusive = small, poorly fitted or top-dose-only effect; inactive = no such curve, though single readings can be large or run the other way.

This test concerns the target Peptidyl-prolyl cis-trans isomerase NIMA-interacting 1 (Homo sapiens) (UniProt Q13526). The experiment in a line: qHTS Assay to Find Inhibitors of Pin1: Hit Validation using Tamra Binding. As to conditions: Pin1 Tamra-peptide displacement, fluorescence polarization, 10 min. An excerpt:
The unique chemical properties of Pro allow for the adoption of two completely distinct amide bond conformations (cis and trans). Peptidyl-prolyl cis/trans isomerases (PPIases) are evolutionary conserved enzymes that catalyze cis/trans isomerization of peptidyl-prolyl peptide bonds. Distinct from all other PPIases such as cyclophilins and FK506-binding proteins (FKBPs), Pin1 binds a subset of phos.Ser/Thr-Pro-containing proteins using its protein-targeting WW domain and isomerizes only specific phos.Ser/Thr-Pro bonds, which cannot be effectively catalyzed by other known PPIases. […] The goal of this screen is to find small-molecule inhibitors of Pin1 using a fluorescence polarization competition assay.In the primary screen, a HiFluor-488-labeled peptide binds to the active site of Pin1 and can be displaced by compounds. […] To validate the hits using a different read-out, this Tamra binding assays was used against all the hits identified from the primary screen. […]
Briefly, 2 uL of Pin1 (all columns but column 3, which just receives buffer and serves as negative control) are dispensed into Greiner black solid bottom 1536-well assay plates. […] Finally, plates are transferred to a ViewLux high-throughput CCD imager (PerkinElmer), wherein end-point measurements of fluorescence polarization are acquired. […]
(Quantitative high-throughput screening tests each substance at several concentrations.)

Chain of Peptidyl-prolyl cis-trans isomerase NIMA-interacting 1 (Homo sapiens) (Q13526 whole entry, looked up, the tested form may be a part): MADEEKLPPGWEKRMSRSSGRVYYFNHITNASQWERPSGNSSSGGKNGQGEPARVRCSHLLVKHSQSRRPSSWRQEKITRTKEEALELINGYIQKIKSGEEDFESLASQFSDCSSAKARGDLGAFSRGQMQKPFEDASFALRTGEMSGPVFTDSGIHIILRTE

With `Cc1cc2c(C(C)C)c(O)c(O)c(C=O)c2c(O)c1-c1c(C)cc2c(C(C)C)c(O)c(O)c(C=O)c2c1O`, the Potency is 1690 nM (active).
